One compound from ChEMBL document CHEMBL1961873, “Compounds: GSK PKIS; Assays: Nanosyn kinase panel” (2012) can be followed below.

As usually defined, the inhibition is the drop in the measured response relative to a control, in per cent.

Experiment [1] has as its target Sphingosine kinase 1 (Homo sapiens) (UniProt Q9NYA1). Particulars: at 1 µM.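 Also: mean SPHK1 inhibition value reported from the GSK PKIS kinase panel screen.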
Experiment [2] deals with T1, Sphingosine kinase 2 (Homo sapiens) (UniProt Q9NRA0).
T1 sequence (whole entry): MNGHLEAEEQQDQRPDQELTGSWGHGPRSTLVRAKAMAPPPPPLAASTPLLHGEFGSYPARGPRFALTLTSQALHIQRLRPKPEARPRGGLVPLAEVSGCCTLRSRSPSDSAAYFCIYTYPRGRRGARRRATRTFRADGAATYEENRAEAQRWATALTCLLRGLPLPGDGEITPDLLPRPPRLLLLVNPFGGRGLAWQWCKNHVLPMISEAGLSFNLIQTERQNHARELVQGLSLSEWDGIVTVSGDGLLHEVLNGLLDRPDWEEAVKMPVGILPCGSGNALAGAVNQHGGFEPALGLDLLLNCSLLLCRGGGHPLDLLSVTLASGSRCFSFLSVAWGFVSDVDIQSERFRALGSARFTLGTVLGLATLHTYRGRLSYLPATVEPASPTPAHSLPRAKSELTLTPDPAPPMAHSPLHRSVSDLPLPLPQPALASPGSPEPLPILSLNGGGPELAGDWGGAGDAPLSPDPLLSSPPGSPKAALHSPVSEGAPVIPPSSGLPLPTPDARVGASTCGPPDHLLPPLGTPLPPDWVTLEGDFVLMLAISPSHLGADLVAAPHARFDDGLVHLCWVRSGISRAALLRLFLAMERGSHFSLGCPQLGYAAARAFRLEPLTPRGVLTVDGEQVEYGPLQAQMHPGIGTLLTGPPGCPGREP
The conditions noted are these: at 0.1 µM.

In experiment [3] the target is T1, Sphingosine kinase 2 (Homo sapiens). Particulars: at 1 µM.
Experiment [4] has as its target Casein kinase II subunit alpha (Homo sapiens) (UniProt P68400). The conditions noted are these: at 0.1 µM.
Experiment [5] has the same target. Particulars: at 1 µM.
The target in experiment [6] is T2, Inhibitor of nuclear factor kappa-B kinase subunit alpha (Homo sapiens) (UniProt O15111).
T2 sequence (whole entry): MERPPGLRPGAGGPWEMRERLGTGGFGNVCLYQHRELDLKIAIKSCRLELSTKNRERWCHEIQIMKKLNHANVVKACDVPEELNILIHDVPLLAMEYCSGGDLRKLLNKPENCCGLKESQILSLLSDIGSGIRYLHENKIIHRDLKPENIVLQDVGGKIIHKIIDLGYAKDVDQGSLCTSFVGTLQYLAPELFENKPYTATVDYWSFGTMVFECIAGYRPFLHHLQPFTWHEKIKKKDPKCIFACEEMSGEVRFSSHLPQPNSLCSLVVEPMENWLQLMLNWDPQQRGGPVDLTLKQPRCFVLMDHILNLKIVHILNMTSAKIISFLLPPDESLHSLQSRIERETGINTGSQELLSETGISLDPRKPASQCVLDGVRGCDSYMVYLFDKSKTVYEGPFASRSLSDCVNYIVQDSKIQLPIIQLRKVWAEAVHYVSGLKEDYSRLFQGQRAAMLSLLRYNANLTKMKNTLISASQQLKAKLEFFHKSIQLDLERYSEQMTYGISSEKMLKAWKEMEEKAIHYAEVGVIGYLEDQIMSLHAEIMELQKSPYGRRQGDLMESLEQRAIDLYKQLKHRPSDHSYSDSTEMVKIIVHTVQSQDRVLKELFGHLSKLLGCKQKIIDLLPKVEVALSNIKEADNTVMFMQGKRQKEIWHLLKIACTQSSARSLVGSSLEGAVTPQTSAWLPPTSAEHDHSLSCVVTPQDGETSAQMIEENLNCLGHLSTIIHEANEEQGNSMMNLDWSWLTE
Particulars: at 0.1 µM.

Experiment [7] has as its target T2, Inhibitor of nuclear factor kappa-B kinase subunit alpha (Homo sapiens). Particulars: at 1 µM.
In experiment [8] the target is T3, Inhibitor of nuclear factor kappa-B kinase subunit beta (Homo sapiens) (UniProt O14920).
T3 sequence (whole entry): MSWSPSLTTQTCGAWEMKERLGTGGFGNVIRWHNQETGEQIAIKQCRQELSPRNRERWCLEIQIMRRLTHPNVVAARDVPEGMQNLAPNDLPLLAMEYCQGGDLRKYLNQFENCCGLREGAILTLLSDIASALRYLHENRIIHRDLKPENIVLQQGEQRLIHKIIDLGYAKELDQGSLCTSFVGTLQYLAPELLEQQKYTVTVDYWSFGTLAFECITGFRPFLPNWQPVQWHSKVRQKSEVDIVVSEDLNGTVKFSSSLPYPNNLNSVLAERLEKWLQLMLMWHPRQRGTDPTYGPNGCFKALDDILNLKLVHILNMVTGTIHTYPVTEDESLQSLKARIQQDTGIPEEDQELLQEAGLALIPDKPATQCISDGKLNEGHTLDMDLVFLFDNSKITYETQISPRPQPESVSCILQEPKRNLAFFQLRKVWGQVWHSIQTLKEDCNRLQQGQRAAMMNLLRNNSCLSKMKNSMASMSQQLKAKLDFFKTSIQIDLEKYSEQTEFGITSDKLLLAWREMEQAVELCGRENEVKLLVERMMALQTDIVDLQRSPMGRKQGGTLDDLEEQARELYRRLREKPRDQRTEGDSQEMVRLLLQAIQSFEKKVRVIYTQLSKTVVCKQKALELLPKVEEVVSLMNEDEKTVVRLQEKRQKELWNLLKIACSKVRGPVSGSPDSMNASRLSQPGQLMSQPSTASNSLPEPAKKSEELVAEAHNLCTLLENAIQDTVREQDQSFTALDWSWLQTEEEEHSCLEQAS
Particulars: at 0.1 µM.

The target in experiment [9] is T3, Inhibitor of nuclear factor kappa-B kinase subunit beta (Homo sapiens). Particulars: at 1 µM.
The target in experiment [10] is T4, Inhibitor of nuclear factor kappa-B kinase subunit epsilon (Homo sapiens) (UniProt Q14164).
T4 sequence (whole entry): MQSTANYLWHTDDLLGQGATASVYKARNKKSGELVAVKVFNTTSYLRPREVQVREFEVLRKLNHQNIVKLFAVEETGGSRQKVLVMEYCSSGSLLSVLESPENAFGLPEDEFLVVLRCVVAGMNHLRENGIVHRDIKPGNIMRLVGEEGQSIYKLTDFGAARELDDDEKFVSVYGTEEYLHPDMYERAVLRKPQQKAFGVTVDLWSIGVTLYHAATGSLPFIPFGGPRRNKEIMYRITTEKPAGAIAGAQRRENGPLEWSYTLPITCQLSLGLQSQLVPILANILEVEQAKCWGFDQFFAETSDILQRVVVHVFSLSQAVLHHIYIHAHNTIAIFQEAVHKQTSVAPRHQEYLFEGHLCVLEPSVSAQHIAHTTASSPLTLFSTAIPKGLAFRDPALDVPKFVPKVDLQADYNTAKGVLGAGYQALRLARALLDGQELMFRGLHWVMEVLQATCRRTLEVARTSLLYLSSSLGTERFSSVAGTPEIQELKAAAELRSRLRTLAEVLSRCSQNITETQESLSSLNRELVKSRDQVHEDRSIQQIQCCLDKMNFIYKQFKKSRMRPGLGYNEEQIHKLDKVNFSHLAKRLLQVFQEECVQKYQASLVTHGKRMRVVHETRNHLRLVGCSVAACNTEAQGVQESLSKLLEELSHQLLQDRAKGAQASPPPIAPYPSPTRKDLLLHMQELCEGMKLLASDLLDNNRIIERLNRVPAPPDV
Particulars: at 0.1 µM.

For experiment [11], the target named is T4, Inhibitor of nuclear factor kappa-B kinase subunit epsilon (Homo sapiens). The conditions noted are these: at 1 µM.
Experiment [12] has as its target T5, Serine/threonine-protein kinase Nek1 (Homo sapiens) (UniProt Q96PY6).
T5 sequence (whole entry): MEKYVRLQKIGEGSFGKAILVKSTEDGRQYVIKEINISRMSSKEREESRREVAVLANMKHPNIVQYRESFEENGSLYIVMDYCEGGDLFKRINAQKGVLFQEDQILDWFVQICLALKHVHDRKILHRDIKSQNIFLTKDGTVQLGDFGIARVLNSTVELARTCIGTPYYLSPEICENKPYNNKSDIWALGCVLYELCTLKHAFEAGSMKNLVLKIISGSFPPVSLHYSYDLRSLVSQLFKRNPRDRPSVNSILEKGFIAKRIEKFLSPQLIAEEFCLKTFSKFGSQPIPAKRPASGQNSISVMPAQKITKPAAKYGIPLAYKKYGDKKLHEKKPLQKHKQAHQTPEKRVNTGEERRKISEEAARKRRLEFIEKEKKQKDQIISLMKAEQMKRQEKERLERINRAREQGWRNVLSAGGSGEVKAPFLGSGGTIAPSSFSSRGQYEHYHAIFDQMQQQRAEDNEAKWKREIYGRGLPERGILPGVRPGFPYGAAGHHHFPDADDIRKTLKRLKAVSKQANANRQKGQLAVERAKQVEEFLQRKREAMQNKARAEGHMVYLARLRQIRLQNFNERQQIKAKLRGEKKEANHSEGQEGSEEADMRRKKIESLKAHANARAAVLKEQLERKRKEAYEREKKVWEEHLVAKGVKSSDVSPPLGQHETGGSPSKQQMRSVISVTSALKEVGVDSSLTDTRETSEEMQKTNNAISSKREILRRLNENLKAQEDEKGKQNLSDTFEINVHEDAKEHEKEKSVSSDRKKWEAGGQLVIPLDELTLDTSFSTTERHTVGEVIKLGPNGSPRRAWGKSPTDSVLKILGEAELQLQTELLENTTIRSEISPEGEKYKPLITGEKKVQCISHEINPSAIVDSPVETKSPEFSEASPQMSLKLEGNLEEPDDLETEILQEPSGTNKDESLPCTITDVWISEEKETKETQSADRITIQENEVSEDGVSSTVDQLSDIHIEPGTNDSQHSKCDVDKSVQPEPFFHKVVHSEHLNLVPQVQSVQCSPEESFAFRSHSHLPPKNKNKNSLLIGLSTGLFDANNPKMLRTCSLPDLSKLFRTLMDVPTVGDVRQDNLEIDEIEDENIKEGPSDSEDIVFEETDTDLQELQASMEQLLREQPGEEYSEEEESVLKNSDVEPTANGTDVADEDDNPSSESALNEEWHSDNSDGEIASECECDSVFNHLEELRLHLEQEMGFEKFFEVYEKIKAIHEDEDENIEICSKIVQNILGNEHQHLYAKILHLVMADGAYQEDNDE
Particulars: at 0.1 µM.

Experiment [13] addresses T5, Serine/threonine-protein kinase Nek1 (Homo sapiens). Particulars: at 1 µM.
Experiment [14] concerns the target T6, Serine/threonine-protein kinase Nek2 (Homo sapiens) (UniProt P51955).
T6 sequence (whole entry): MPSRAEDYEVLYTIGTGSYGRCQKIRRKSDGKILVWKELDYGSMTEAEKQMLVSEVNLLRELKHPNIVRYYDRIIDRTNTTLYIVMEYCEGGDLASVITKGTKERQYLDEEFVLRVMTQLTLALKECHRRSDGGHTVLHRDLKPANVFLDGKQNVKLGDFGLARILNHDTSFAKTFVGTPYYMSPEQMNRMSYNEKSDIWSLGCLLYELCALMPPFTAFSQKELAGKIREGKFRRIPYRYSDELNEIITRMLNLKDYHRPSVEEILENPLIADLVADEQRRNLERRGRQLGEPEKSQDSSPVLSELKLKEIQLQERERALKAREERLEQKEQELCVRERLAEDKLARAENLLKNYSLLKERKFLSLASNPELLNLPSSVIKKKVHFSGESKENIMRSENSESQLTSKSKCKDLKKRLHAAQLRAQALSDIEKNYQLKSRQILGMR
Particulars: at 0.1 µM.

The target in experiment [15] is T6, Serine/threonine-protein kinase Nek2 (Homo sapiens). The conditions noted are these: at 1 µM.
Experiment [16] has as its target Serine/threonine-protein kinase Nek6 (Homo sapiens) (UniProt Q9HC98). Particulars: at 0.1 µM.
Experiment [17] shares this target. Particulars: at 1 µM.
Experiment [18] deals with Serine/threonine-protein kinase Nek7 (Homo sapiens) (UniProt Q8TDX7). The conditions noted are these: at 0.1 µM.
The target is the same in experiment [19]. The conditions noted are these: at 1 µM.
The target of experiment [20] is T7, Serine/threonine-protein kinase Nek9 (Homo sapiens) (UniProt Q8TD19).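 Also: reported value is the mean percent inhibition of NEK9.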
T7 sequence (whole entry): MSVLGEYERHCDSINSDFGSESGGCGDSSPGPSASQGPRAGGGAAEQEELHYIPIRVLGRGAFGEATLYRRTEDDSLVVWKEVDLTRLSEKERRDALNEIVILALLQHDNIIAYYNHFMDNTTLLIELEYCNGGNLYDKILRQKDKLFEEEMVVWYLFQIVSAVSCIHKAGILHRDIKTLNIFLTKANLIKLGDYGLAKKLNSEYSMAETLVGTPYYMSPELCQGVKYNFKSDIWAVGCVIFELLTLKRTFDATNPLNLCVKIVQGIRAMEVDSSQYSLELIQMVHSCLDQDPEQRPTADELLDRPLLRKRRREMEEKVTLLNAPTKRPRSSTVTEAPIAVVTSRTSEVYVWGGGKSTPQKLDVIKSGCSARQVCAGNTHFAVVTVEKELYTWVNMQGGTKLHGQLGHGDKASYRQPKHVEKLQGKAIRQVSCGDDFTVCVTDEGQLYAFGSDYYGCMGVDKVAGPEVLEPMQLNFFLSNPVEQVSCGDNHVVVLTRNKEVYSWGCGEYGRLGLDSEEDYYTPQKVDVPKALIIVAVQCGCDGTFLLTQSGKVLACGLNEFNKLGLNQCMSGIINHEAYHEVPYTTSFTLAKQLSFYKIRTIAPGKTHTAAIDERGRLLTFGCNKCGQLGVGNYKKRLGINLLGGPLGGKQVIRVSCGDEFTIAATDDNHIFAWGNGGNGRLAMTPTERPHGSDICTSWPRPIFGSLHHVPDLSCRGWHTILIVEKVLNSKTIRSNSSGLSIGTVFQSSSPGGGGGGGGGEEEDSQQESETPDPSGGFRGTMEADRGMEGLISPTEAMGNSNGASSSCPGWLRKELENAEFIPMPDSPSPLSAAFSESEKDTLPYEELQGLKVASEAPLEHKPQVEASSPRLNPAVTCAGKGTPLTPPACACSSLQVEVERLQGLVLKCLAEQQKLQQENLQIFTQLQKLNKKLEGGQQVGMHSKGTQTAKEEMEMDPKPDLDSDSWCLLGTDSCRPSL
The conditions noted are these: at 0.1 µM.

Sequence of Serine/threonine-protein kinase Nek6 (Homo sapiens) (Q9HC98 whole entry): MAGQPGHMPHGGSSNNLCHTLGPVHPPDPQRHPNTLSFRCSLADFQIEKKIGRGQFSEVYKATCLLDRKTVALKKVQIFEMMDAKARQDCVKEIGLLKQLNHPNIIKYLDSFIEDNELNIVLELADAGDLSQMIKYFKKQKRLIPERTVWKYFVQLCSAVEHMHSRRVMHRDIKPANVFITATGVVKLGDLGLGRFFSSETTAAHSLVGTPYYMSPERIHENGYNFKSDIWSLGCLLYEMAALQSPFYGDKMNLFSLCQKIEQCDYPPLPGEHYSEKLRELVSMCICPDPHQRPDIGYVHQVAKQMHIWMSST
Sequence of Casein kinase II subunit alpha (Homo sapiens) (P68400 whole entry, looked up): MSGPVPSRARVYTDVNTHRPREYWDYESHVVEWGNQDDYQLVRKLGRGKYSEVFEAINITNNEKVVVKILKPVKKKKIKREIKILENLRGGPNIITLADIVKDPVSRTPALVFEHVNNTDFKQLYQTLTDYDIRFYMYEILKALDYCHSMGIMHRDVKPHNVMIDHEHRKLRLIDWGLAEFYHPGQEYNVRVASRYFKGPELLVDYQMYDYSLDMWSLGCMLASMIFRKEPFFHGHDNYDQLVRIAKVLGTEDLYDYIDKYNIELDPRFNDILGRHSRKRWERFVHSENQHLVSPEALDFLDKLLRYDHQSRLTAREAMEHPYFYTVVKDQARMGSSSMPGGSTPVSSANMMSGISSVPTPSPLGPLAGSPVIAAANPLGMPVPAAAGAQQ
Sequence of Serine/threonine-protein kinase Nek7 (Homo sapiens) (Q8TDX7 whole entry, looked up): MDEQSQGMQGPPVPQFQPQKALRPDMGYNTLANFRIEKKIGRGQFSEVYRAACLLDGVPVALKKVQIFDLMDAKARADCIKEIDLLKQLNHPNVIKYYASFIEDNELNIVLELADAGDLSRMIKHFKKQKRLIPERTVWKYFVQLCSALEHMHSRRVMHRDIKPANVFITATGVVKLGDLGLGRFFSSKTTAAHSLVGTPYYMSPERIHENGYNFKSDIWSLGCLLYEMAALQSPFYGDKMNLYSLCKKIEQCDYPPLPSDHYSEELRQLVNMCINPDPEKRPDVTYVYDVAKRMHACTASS
Sequence of Sphingosine kinase 1 (Homo sapiens) (Q9NYA1 whole entry): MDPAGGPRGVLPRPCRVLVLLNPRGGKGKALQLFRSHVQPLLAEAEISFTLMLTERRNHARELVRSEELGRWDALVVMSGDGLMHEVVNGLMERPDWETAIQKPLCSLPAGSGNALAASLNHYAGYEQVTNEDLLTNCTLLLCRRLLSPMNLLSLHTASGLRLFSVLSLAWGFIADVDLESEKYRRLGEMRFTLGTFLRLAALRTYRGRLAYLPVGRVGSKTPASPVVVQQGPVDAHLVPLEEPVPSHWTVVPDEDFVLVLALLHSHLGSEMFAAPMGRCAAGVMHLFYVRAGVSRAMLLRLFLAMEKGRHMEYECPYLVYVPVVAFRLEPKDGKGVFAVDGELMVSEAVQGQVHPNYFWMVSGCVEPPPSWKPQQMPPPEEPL

Take `CS(=O)(=O)CCNCc1ccc(-c2ccc3ncnc(Nc4ccc(OCc5ccccc5)c(Br)c4)c3c2)o1`: the inhibition is -1.39% in experiment [1]; -0.25% in [2]; -1.58% in experiment [3]; 13.7% in experiment [4]; 5.24% in [5]; 3.37% in experiment [6]. Also, the inhibition was 1.56% in [7]; 9.38% in experiment [8]; 11% in experiment [9]; 6.98% in experiment [10]; 4.71% in experiment [11]; 1.95% in experiment [12]. For the same compound, the inhibition is 1.93% in [13]; 5.02% in [14]; 3.81% in experiment [15]; 4.55% in experiment [16]; 3.89% in experiment [17]; 3.08% in experiment [18]. Moreover, the figures for the inhibition in experiment [19] and in experiment [20] were 5.42% and 6.05%, respectively.
